# “And” between values parts separate entries of the source, which are not always exact repeats. Equal entries are not always repeated. Records with an inconclusive call do not appear. Where a call stands in place of a potency, no number is given. More than one record can exist for a structure, and the calls need not agree. The source made the active and inactive calls. Calls follow the shape of the dose curve; as a rule, active = well fitted cell-killing curve with a large enough effect in the repeat runs; inconclusive = weak or mixed curves, or effect the other way; inactive = no such curve, though single readings can be large or run the other way.
# Experiment: qHTS assay for identifying genotoxic compounds that show differential cytotoxicity against isogenic chicken DT40 cell lines with known DNA damage response pathways - Rev3 mutant cell line (AID 743014); also: nearly all actives have a fitted effect of over 55% in size
# Settings: chicken DT40 Rev3-/- viability, CellTiter-Glo, 40 h; series mostly up to 68.4 µM
# Excerpt: National Center for Advancing Translational Sciences [NCATS]
# NIH Chemical Genomics Center [NCGC]
# U.S. Environmental Protection Agency [EPA]
# National Institutes of Environmental Health Sciences [NIEHS]
# National Toxicology Program [NTP]
# U.S. Food and Drug Administration [FDA]
# DNA repair pathways play a critical role in cellular homeostasis by repairing DNA damage induced by endogenous processes and xenobiotics. Isogenic chicken DT40 cell lines deficient in different DNA repair pathways can be used to identify genotoxic compounds and aid in characterizing the nature of the DNA damage induced. Two DNA repair-deficient cell lines with disrupted genes, Rad54/Ku70 or Rev3, were used to screen the Tox21 10K compound library. Possible genotoxicity was based on the presence of a significant increase in cytotoxicity in one or more of the DNA repair-deficient cell lines compared to that observed in the parental DNA repair-proficient cell line. CellTiter Glo viability assay (Promega, Madison, WI) was used to measure cell viability in these cells after compound treatment. This assay includes the data from the Rev3 mutant cell line.
# Tox21 Assay Protocol Summary:
# 300 DT40 mutant cells in 5 uL/well were dispensed into white, solid-bottom 1536-well plates using a Multidrop Combi (ThermoFisher Scientific, Waltham, MA) dispenser. After the assay plates were incubated at 37 C/5% CO2 for approximately 0.5 hour, 23 nL of compounds dissolved in DMSO, positive controls or DMSO only was transferred into the assay plate by a pintool work station (Kalypsys, San Diego, CA). The assay plates were incubated at 37 C/5% CO2 for 40 hours. After 5 uL per well of CellTiter-Glo reagent was added into each well of the assay plates, the plates were incubated for 30 min at room temperature and the luminescence intensity of the plates was measured using a ViewLux (PerkinElmer, Shelton, CT) plate reader.
# Potency is read from the fitted curve at half-maximal effect.
row,Structure (SMILES),Potency
1,CCCCCCCCCCCCCCCC[N+](C)(C)Cc1ccccc1,750 nM (active) and 631 nM (active) and 783 nM (active)
2,CC12CCC(CC1)C(C)(C)O2,inactive
3,C=CCc1ccc(O)c(OC)c1,inactive
4,CCN(Cc1c(F)cccc1Cl)c1c([N+](=O)[O-])cc(C(F)(F)F)cc1[N+](=O)[O-],27.3 µM (active)
5,CCc1nc(N)nc(N)c1-c1ccc(Cl)cc1,668 nM (active) and 196 nM (active) and 109 nM (active)
6,CC1(C)O[C@@H]2C[C@H]3[C@@H]4CCC5=CC(=O)C=C[C@]5(C)[C@@]4(F)[C@@H](O)C[C@]3(C)[C@]2(C(=O)CO)O1,inactive
7,COc1ccc2c(c1)c(CC(=O)O)c(C)n2C(=O)c1ccc(Cl)cc1,inactive
8,COc1ccc(C(Cl)=C(c2ccc(OC)cc2)c2ccc(OC)cc2)cc1,29.8 µM (active) and 48.3 µM (active) and 27.3 µM (active)
9,CN1CCC[C@H]1c1cccnc1,inactive
10,O=C1NC(=O)C(c2ccccc2)(c2ccccc2)N1,inactive
11,CC1(C)S[C@@H]2[C@H](NC(=O)[C@H](N)c3ccccc3)C(=O)N2[C@H]1C(=O)O,inactive
12,CC(O)(P(=O)(O)O)P(=O)(O)O,inactive
13,CS(=O)(=O)OCCCCOS(C)(=O)=O,inactive
14,CC(C)NCC(O)c1ccc(O)c(O)c1 (stereo not given),61.1 µM (active)
15,CCCC[P+](CCCC)(CCCC)CCCC,684 nM (active) and 3.93 µM (active)
16,O=C1NS(=O)(=O)c2ccccc21,inactive
17,COc1ccc(CN(CCN(C)C)c2ccccn2)cc1,inactive
18,C1CCC(C(CC2CCCCN2)C2CCCCC2)CC1 (stereo not given),4.73 µM (active)
19,CN(C)C(=O)Nc1ccc(Cl)c(Cl)c1,inactive and 54.5 µM (active)
20,CN1CCc2cccc3c2[C@H]1Cc1ccc(O)c(O)c1-3,11.9 µM (active) and 6.93 µM (active) and 9.09 µM (active)

row,Structure (SMILES),Potency
1,CC(=O)CC(c1ccccc1)c1c(O)c2ccccc2oc1=O (stereo not given),inactive
2,O=C(O)c1ccccc1,inactive
3,CCCCC1(COC(=O)CCC(=O)O)C(=O)N(c2ccccc2)N(c2ccccc2)C1=O,inactive
4,C=C1CC[C@H](O)C/C1=C\C=C1/CCC[C@]2(C)[C@@H]([C@H](C)CCCC(C)C)CC[C@@H]12,26.6 µM (active) and 24.1 µM (active)
5,CN[C@H]1CC[C@@H](c2ccc(Cl)c(Cl)c2)c2ccccc21,8.41 µM (active)
6,CCCCCCc1ccc(O)cc1O,54.6 µM (active) and 38.6 µM (active)
7,O=C1c2c(O)cccc2Cc2cccc(O)c21,inactive
8,Cn1c(=O)c2c(ncn2C)n(C)c1=O,inactive and 49.2 µM (active)
9,NC(=O)c1cccnc1,inactive
10,CN(C)C(=S)SC(=S)N(C)C,1.19 µM (active) and 886 nM (active) and 96.9 nM (active)
11,Nc1c(N=Nc2ccc(-c3ccc(N=Nc4cc(S(=O)(=O)O)c5ccccc5c4N)cc3)cc2)cc(S(=O)(=O)O)c2ccccc12,inactive and 34.3 µM (active)
12,C/C=C/C=C/C(=O)O,inactive
13,CCN(CC)C(=O)c1cccc(C)c1,inactive
14,CCOC(N)=O,inactive
15,Cc1cc(C)nc(NS(=O)(=O)c2ccc(N)cc2)n1,inactive
16,Cc1cn([C@H]2C=C[C@@H](CO)O2)c(=O)[nH]c1=O,inactive
17,Cc1ncc([N+](=O)[O-])n1CCO,inactive
18,COc1ccc2cc(S(=O)(=O)N[C@H](CC(=O)N[C@H](Cc3ccc(CN4[C@H](C)CCC[C@@H]4C)cc3)C(=O)N(C)C(C)C)c3ccc4c(c3)OCO4)ccc2c1,9.17 µM (active)
19,CCCCOC(=O)c1ccc(O)cc1,inactive and 61.1 µM (active)
20,Cc1cc(=O)oc2cc(O)ccc12,inactive
